{"source": "PubChem BioAssay AID651595", "about": "(National Center for Advancing Translational Sciences (NCATS), 2012)", "note": "Among all 1,100 compounds or so, fewer than 10 were called active. Not shown: some 6% with an inconclusive outcome. Not all results are given here. Values without a mark were called inactive. Calls follow the shape of the dose curve; as a rule, active = well fitted cell-killing curve with a large enough effect; inconclusive = small, poorly fitted or top-dose-only effect; inactive = flat fitted curve, though single readings scatter. Potency is read from the fitted curve at half-maximal effect."}
{"experiment": "qHTS of Nrf2 Activators: Hit Validation in Cytotox Assay;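 also: compound exposure lasted 24 hours before the ATP readout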; as to activity change, negative = cytotoxicity: 0% is about no effect", "details": "Cell viability counter-screen for Nrf2 activator hits; series mostly up to 46.1 µM; activity change, negative = cytotoxicity: at the top concentration", "from_the_text": "Many diseases have some form of oxidative stress injury and ties to inflammation, causing a host of problems for the patient. The antioxidant response element (ARE) plays an important role in alleviating the harmful effects of oxidative stress. The antioxidant response element (ARE) is a transcriptional regulatory element involved in the activation of genes coding for a number of antioxidant proteins and detoxifying enzymes. These enzymes work in concert to protect tissues from oxidative insults and chemical toxicities in human hepatocytes and immune cells. The protective effects of ARE activation are primarily triggered through Nrf2 (NF-E2-related factor) binding to and activating AREs. It is known that Nrf2 controls the production of over 250 antioxidant and detoxification proteins (Hu et al., 2006), thereby protecting tissues by increasing cellular antioxidant content and suppressing inflammatory signaling pathways. The transcription factor Nrf2 is a central link between oxidative chemicals, such as phenolic antioxidants and electrophilic compounds, and the activation of ARE. Nrf2 levels are constitutively low as a consequence of its interaction with Keap1, which targets its degradation (Zipper and Mulcahy, 2002). Electrophiles react with key cysteine residues in Keap1, releasing Nrf2 and allowing its translocation to the nucleus. Once within the nucleus, Nrf2 complexes with coactivators such as p300, and binds to the AREs to induce gene transcription of cytoprotective enzymes, resulting in the prevention of toxicity. Activation of Nrf2 protects tissues by increasing cellular antioxidant content and suppressing inflammatory signaling pathways. Identifying novel and potent Nrf2 activators by using the AREc32 cell line to detect ARE activation by small molecules will lead to the identification and development of probes to study protective pathways in multiple tissues. These specific probes are essential to study the ARE pathway, and eventually to determine whether this pathway does activate genes that could protect against a host of diseases, including cardiovascular diseases, obesity, diabetes, Alzheimer's, and Parkinson's disease.\nThis project's aim is to identify novel and potent Nrf2 activators by using the AREc32 cell line to detect ARE activation by small molecules, which will lead to the identification and development of probes to study the ARE pathway. Cytotoxic compounds are flagged as active, and inactivity is desired in this assay.\nNIH Chemical Genomics Center [NCGC]\nNIH Molecular Libraries Probe Centers Network [MLPCN]\nAssay Submitter (PI): Curtis Klaassen, University of Kansas Medical Center\nCell viability after compound treatment was measured using a luciferase-coupled ATP quantitation assay (CellTiter-Glo, Promega) in AREc32_fluc cells. The change of intracellular ATP content indicates the number of metabolically competent cells after compound treatment. AREc32_fluc cells were harvested from T225 flask and resuspended in phenol red free OPTI-MEM medium with 5% FBS. Then 5 microL of 200,000 cells/ml resuspended cells was dispensed into each well of white, solid bottom, 1536-well tissue culture-treated plates using a Multidrop Combi dispenser. After overnight culture at 37 degrees C with 5% CO2, a total of 23 nL of compounds at 7 selected concentrations from the cherry pick or positive control (40 uM stock of CDDO-IM and 2 mM of tBHQ) in DMSO was transferred to each well of the assay plate using a pintool (Kalypsys, San Diego, CA), and the plates were further incubated at 37 degrees C with 5% CO2 for 24 hours. After that, 4 microL of CellTilter-GloTM luminescent substrate mix (Promega) was added to each well. The plate was incubated at room temperature for 30 minutes. The plates were measured on a ViewLux plate reader (PerkinElmer) with clear filter.", "units": {"activity change, negative = cytotoxicity": "%"}}
{"smiles": "CCN(C(=O)Cn1nnc2sc(-c3ccccc3)cc2c1=O)c1cccc(C)c1", "activity change, negative = cytotoxicity": -9.78}
{"smiles": "Nc1nonc1N/N=C/c1c(O)ccc2ccccc12", "activity change, negative = cytotoxicity": 8.84}
{"smiles": "COc1ccc(-c2nnc3c4ccccc4c(C)nn23)cc1", "activity change, negative = cytotoxicity": 4.5}
{"smiles": "O=C(Nc1nc(=O)c2ccccc2s1)c1ccccc1", "activity change, negative = cytotoxicity": -18.4}
{"smiles": "O=C(Oc1cccc(-c2cnc3ccccc3n2)c1)c1ccco1", "activity change, negative = cytotoxicity": -1.91}
{"smiles": "COc1ccc(Cl)cc1C(=O)O/N=C(\\N)c1ccccn1", "activity change, negative = cytotoxicity": -3.19}
{"smiles": "c1ccc(-c2cnc(-c3ccccc3)nn2)cc1", "activity change, negative = cytotoxicity": -0.44}
{"smiles": "CC(=O)c1ccccc1NC(=O)COC(=O)/C=C/c1ccc(C)o1", "activity change, negative = cytotoxicity": 11.2}
{"smiles": "NC(=O)c1oc2ccccc2c1NC(=O)c1ccccc1", "activity change, negative = cytotoxicity": 1.78}
{"smiles": "CCCn1c(-c2cccs2)nc2nc3ccccc3nc21", "activity change, negative = cytotoxicity": 5.71}
{"smiles": "O=C(NC(=S)Nc1cnc2ccccc2c1)c1ccccc1", "activity change, negative = cytotoxicity": -0.119}
{"smiles": "O=c1oc2ccccc2nc1/C=C(\\O)c1ccc(Br)cc1", "activity change, negative = cytotoxicity": -1.91}
{"smiles": "Cc1nn2c(-c3ccccc3)nnc2c2ccccc12", "activity change, negative = cytotoxicity": 2.1}
{"smiles": "S=c1nc(-c2ccccc2)[nH]c2ccc(Br)cc12", "activity change, negative = cytotoxicity": 8.86}
{"smiles": "Cc1ccc(Cn2c(/C=C/c3ccco3)nc3ccccc32)cc1", "activity change, negative = cytotoxicity": -21.8}
{"smiles": "COC(=O)c1ccc2nc(-c3cccc(Br)c3)c(Cc3ccccc3OC)n2c1", "activity change, negative = cytotoxicity": -1.22}
{"smiles": "Cc1ccc(O)c(NC(=O)c2cccc(NC(=O)c3ccco3)c2)c1", "activity change, negative = cytotoxicity": 2.1}
{"smiles": "Cc1ccc(-c2cc(C(F)(F)F)c(C#N)c(SCCC#N)n2)o1", "activity change, negative = cytotoxicity": 6.99}
{"smiles": "N#Cc1cnc2cc(-c3ccccc3)nn2c1N", "activity change, negative = cytotoxicity": 9.63}
{"smiles": "Brc1cc(Br)c2nc(-c3cccs3)ccc2c1", "activity change, negative = cytotoxicity": 5.71}
{"smiles": "O=C(Nc1nnc(-c2cccs2)s1)c1cccc(F)c1", "activity change, negative = cytotoxicity": 7.96}
{"smiles": "Cc1nn2c(-c3ccco3)nnc2c2ccccc12", "activity change, negative = cytotoxicity": 6.15}
{"smiles": "C=C(NC(=O)C(=C)NC(=O)c1csc(C2=NC3c4csc(n4)C4NC(=O)c5csc(n5)C(C(C)(O)C(C)O)NC(=O)C5CSC(=N5)/C(=C/C)NC(=O)C(C(C)O)NC(=O)c5csc(n5)C3(CC2)NC(=O)C(C)NC(=O)C(=C)NC(=O)C(=C)NC(=O)C(C(C)C)NC2C=Cc3c(C(C)O)cc(nc3C2O)C(=O)OC4C)n1)C(N)=O", "note": "(stereo not drawn)", "activity change, negative = cytotoxicity": -14.5}
{"smiles": "Cc1cc(=O)n2nc(-c3ccccc3)sc2c1C#N", "activity change, negative = cytotoxicity": 1.07}
{"smiles": "c1ccc2c(c1)nnn2-c1ncnc2sccc12", "activity change, negative = cytotoxicity": 3.73}
{"smiles": "Cc1ccc(C)c(/C=N/Nc2ccccn2)c1", "activity change, negative = cytotoxicity": 9.8}
{"smiles": "Clc1nc2sccn2c1/C=N/n1cnc2ccccc21", "activity change, negative = cytotoxicity": 6.23}
{"smiles": "O=c1[nH]c(/C=C/c2ccccc2[N+](=O)[O-])nc2ccccc12", "activity change, negative = cytotoxicity": 0.48}
{"smiles": "OCC1OC(n2cnc3c(NCc4ccccc4O)ncnc32)C(O)C1O", "note": "(stereo not drawn)", "Potency": "5.17 µM (active)"}
{"smiles": "O=C(Nc1ccccc1)N1CCn2c1nc1ccccc12", "activity change, negative = cytotoxicity": 2.76}
{"smiles": "C#CCSc1nc(-c2ccccc2)cc(C(F)(F)F)c1C#N", "activity change, negative = cytotoxicity": 5.58}
{"smiles": "c1ccc(C2=Nn3c(nnc3-c3ccco3)SC2)cc1", "activity change, negative = cytotoxicity": 6.11}
{"smiles": "O=C(Nc1cccc([N+](=O)[O-])c1)c1[nH]ncc1Cl", "activity change, negative = cytotoxicity": -11.2}
{"smiles": "O=C(NC(=S)Nc1ccccc1O)c1ccccc1Cl", "activity change, negative = cytotoxicity": 8.07}
{"smiles": "CC(=O)c1sc2nc(-c3cccs3)cc(C(F)(F)F)c2c1N", "activity change, negative = cytotoxicity": -2.42}
{"smiles": "N#C/C(=C(/O)c1ccc(Br)s1)c1nc2ccccc2[nH]1", "activity change, negative = cytotoxicity": -1.87}
{"smiles": "O=C(NCc1ccco1)c1ccccc1-c1nc(-c2ccc(F)cc2)no1", "activity change, negative = cytotoxicity": 2.78}
{"smiles": "Cc1ccc(-c2nc3cccnc3s2)cc1NC(=O)c1ccco1", "activity change, negative = cytotoxicity": -5.81}
{"smiles": "N#C/C(=C(/O)c1ccco1)c1nc2ccccc2[nH]1", "activity change, negative = cytotoxicity": -1.76}
{"smiles": "O=C(Nc1cc(-c2nc3ncccc3o2)ccc1Cl)c1ccco1", "activity change, negative = cytotoxicity": 11}
{"smiles": "O=C(/C=C/Nc1ccc(F)c(Cl)c1)c1ccco1", "activity change, negative = cytotoxicity": -0.863}
{"smiles": "O=C(Nc1nccc(-c2cccs2)n1)c1cccs1", "activity change, negative = cytotoxicity": -1.81}
{"smiles": "CCc1c(C)sc(NC(=O)c2ccco2)c1C#N", "activity change, negative = cytotoxicity": 12.1}
{"smiles": "Clc1ccccc1NN=Cc1ccccn1", "activity change, negative = cytotoxicity": 1.21}
{"smiles": "Cc1cc(NC(=O)c2ccccc2)nc2c1c(=O)oc1ccccc12", "activity change, negative = cytotoxicity": 1.23}
{"smiles": "Cc1ccc(-c2nc(NCc3ccco3)c3ccccc3n2)cc1", "activity change, negative = cytotoxicity": -1.85}
{"smiles": "O=C(Cn1ncc(Cl)c(Cl)c1=O)NC1CCS(=O)(=O)C1", "note": "(stereo not drawn)", "activity change, negative = cytotoxicity": 8.46}
{"smiles": "Clc1ccccc1C=NNc1ccccn1", "activity change, negative = cytotoxicity": 0.451}
{"smiles": "Cn1c(SCC(=O)N/N=C/C=C\\c2ccco2)nc2ccccc21", "activity change, negative = cytotoxicity": 2.39}
{"smiles": "Cc1nc(-c2ccccn2)sc1C(=O)Nc1ccc(F)cc1", "activity change, negative = cytotoxicity": 7.45}
{"smiles": "S=c1[nH]nc(-c2ccco2)n1/N=C/c1cccc(Cl)c1Cl", "activity change, negative = cytotoxicity": 3.26}
{"smiles": "Cc1cc(SCC(=O)c2cccs2)nc2ccccc12", "activity change, negative = cytotoxicity": -9.71}
{"smiles": "Cc1cc(C)c(C#N)c(SCC(=O)c2cccs2)n1", "activity change, negative = cytotoxicity": 3.09}
{"smiles": "Cc1cc(C)c2c(N)c(C(=O)c3ccc(Br)cc3)oc2n1", "activity change, negative = cytotoxicity": -19.8}
{"smiles": "Cc1cccc(NC(=O)Nc2ccccc2[N+](=O)[O-])n1", "activity change, negative = cytotoxicity": 5.2}
{"smiles": "CCOC(=O)c1c(NC(=O)/C=C/c2ccc(C)o2)sc(C)c1C", "activity change, negative = cytotoxicity": 4.84}
{"smiles": "COc1ccc(OC)c(C=C2CCc3ccccc3C2=O)c1", "activity change, negative = cytotoxicity": 1.45}
{"smiles": "CC(=O)Nc1ccc(N=Nc2ccccc2)cc1[N+](=O)[O-]", "activity change, negative = cytotoxicity": -3.62}
{"smiles": "N#C/C(=C\\c1ccccc1)c1ccccn1", "activity change, negative = cytotoxicity": -2.49}
{"smiles": "O=C1C(Cl)=C(Nc2ccccc2)C(=O)c2ccccc21", "Potency": "16.4 µM (active)"}
{"smiles": "COc1ccc(Cl)cc1-c1nc(-c2ccncc2)no1", "activity change, negative = cytotoxicity": 0.603}
{"smiles": "Oc1ccc2ccccc2c1N=Nc1ccccn1", "Potency": "5.17 µM (active)"}
{"smiles": "O=C(NC(=S)Nc1cc([N+](=O)[O-])ccc1Cl)c1ccccc1", "activity change, negative = cytotoxicity": 2.33}
{"smiles": "Brc1ccc(-c2csc(N/N=C/c3ccco3)n2)cc1", "activity change, negative = cytotoxicity": 8.79}
{"smiles": "CCn1c(SCC(=O)N/N=C/C=C/c2ccco2)nc2ccccc21", "activity change, negative = cytotoxicity": -2.98}
{"smiles": "N/C(=N\\OC(=O)c1cc(Cl)ccc1Cl)c1cccnc1", "activity change, negative = cytotoxicity": -4.62}
{"smiles": "Cc1nn(-c2ccc3ccccc3c2)c(=O)c2ccccc12", "activity change, negative = cytotoxicity": 4.52}
{"smiles": "CCOC(=O)c1ccccc1N/C=C/C(=O)c1ccccc1", "activity change, negative = cytotoxicity": 1.71}
{"smiles": "O=c1oc2ccc(Cl)cc2nc1/C=C(\\O)c1cccs1", "activity change, negative = cytotoxicity": -4.12}
{"smiles": "Fc1ccc2nc(Nc3nc4c(F)cc(F)cc4s3)sc2c1", "activity change, negative = cytotoxicity": -20.6}
{"smiles": "COc1ccccc1NC(=O)/C=C\\c1ccco1", "activity change, negative = cytotoxicity": 2.45}
{"smiles": "O=Cc1c(NCc2ccco2)nc2ccccn2c1=O", "activity change, negative = cytotoxicity": 7.6}
{"smiles": "O=C(CSc1nc2c(sc3ccccc32)c(=O)n1-c1ccccc1)NCc1ccco1", "activity change, negative = cytotoxicity": 2.64}
{"smiles": "CCOC(=O)N1CCc2c(sc3c2C(=O)NC(c2ccccc2)N3)C1", "note": "(stereo not drawn)", "activity change, negative = cytotoxicity": -11.2}
{"smiles": "CN(C)CCN(C(=O)/C=C/c1cccs1)c1nc2ccc(F)cc2s1", "activity change, negative = cytotoxicity": -13.7}
{"smiles": "O=C1COc2ccc(C(=O)COC(=O)/C=C/c3ccco3)cc2N1", "activity change, negative = cytotoxicity": -0.414}
{"smiles": "NC(=S)NN=C1CSSC1", "activity change, negative = cytotoxicity": -21.6}
{"smiles": "CC(=NNc1ccc2ccccc2n1)c1ccccc1O", "activity change, negative = cytotoxicity": -19.7}
